Source: PubChem BioAssay AID1903 (Southern Research Specialized Biocontainment Screening …, 2009)
Screen size: about 310,000 compounds; about 1,200 (0.39%) were called active. How the calls were made is not given here. These entries were drawn from the full list. Entries with a potency or affinity are not part of this list.

Each compound was assayed against Large T antigen (Simian virus 40) (UniProt P03070) (assay: TAg ATPase/helicase activity blockers – biochemical (AID 1903)). Conditions: SV40 large T antigen ATPase/helicase inhibition assay; at 20 µM; active compounds read high.
Sequence of Large T antigen (Simian virus 40) (P03070 whole entry, looked up): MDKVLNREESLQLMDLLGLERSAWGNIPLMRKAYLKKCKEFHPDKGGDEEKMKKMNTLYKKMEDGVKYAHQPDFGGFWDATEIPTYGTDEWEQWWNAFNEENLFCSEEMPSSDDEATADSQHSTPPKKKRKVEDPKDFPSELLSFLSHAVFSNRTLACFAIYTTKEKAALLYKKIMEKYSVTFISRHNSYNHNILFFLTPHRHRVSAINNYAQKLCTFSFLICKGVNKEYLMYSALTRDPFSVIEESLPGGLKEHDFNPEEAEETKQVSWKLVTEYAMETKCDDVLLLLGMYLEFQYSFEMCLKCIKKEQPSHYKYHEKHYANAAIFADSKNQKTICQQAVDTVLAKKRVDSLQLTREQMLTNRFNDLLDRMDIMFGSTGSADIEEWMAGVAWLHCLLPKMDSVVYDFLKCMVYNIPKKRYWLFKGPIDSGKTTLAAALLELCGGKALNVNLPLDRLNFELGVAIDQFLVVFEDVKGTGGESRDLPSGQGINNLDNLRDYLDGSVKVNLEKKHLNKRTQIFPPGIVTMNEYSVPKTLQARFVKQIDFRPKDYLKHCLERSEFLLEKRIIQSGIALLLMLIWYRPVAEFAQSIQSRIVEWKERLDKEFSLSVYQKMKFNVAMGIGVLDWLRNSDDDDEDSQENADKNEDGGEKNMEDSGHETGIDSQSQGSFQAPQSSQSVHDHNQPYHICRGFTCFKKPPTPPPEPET

inhibition, inactive:
CCOC(=O)/C=C1\Nc2ccccc2OC1=O 28.2%
Cc1ccc2c(c1)NC(=O)C(CC(=O)O)O2 (stereo not given) 3.98%
CCCN(CCC)S(=O)(=O)c1ccc(NC(=O)C2CCCO2)cc1 (stereo not given) 3.88%
N/C(COc1ccc(C(=O)O)cc1)=N\O 0.11%
OCCNc1c2ccccc2nc2ccccc12 12.6%
COc1ccc(CCNc2c3ccccc3nc3ccccc23)cc1OC 11.5%
CCN(CC)CCN1C(=O)C(O)=C(C(=O)c2cc3ccccc3o2)C1c1cccnc1 (stereo not given) 2.07%
CCN(CC)CCN1C(=O)C(O)=C(C(=O)c2sc(C)nc2C)C1c1cccnc1 (stereo not given) 2.43%
O=C(O)CC(NS(=O)(=O)c1cccc2nsnc12)c1ccc(F)cc1 (stereo not given) 0.56%
O=c1[nH]n(-c2ccccc2)c(=O)c2ccccc12 3.85%
O=c1c2ccccc2c2ccccc2c(=O)n1-c1ccccc1 4.04%
COc1cccc(C(=O)Nc2cc(OC)ccc2NC(=O)c2ccco2)c1 17.6%
Nc1ccc2c(c1)C(=O)C(=O)c1ccccc1-2 15.6%
NCCN=C1NS(=O)(=O)c2ccccc21 7.44%
CC(=O)Nc1ccc(Nc2nc3ccccc3nc2NS(=O)(=O)c2ccccc2)cc1 23.5%
CC(=O)Nc1ccc(S(=O)(=O)Nc2nc3ccccc3nc2Nc2ccc(S(N)(=O)=O)cc2)cc1 6.12%
COc1ccc(Nc2nc3ccccc3nc2NS(=O)(=O)c2ccc(NC(C)=O)cc2)cc1 12.8%
CC(=O)Nc1ccc(S(=O)(=O)Nc2nc3ccccc3nc2Nc2ccccc2)cc1 1.54%
Cn1c(=O)c(C(=O)c2ccc(S(C)(=O)=O)c(Cl)c2Cl)c(O)c2ccccc21 17%
Cn1cc(C(=O)NCCO)c(=O)c2ccccc21 -1.83%
O=C(CSc1nnc(-c2ccccc2)n1CC1CCCO1)N1CCCC1 (stereo not given) 12.8%
Cc1nnc2ccc(-c3cccc(NS(=O)(=O)c4ccccc4Cl)c3)nn12 10.3%
CSc1ccccc1N=Cc1nc(-c2ccccc2)oc1O 8.02%
Cc1cccc(NCC(=O)c2c(N)n(C)c(=O)n(C)c2=O)c1C 4.72%
COC(=O)CN1C(c2cccc(Cl)c2)=Nc2ccc(Cl)cc2C1c1ccccc1 (stereo not given) 7.04%
COc1cccc(/C=N/n2c(SC)nnc2-c2ccccc2)c1O 26.3%
COc1cc(/C=N/n2c(-c3cc(C)[nH]n3)n[nH]c2=S)cc(OC)c1O 24.5%
COc1cc(/C=N/n2c(C3CCCCC3)n[nH]c2=S)cc(OC)c1O 10.8%
COc1ccc(/C=N/n2c(-c3n[nH]c4c3CCC4)n[nH]c2=S)cc1OC 23.9%
COc1cc(/C=N/n2c(C3CCCCC3)n[nH]c2=S)ccc1O 21%
COc1cccc(/C=N/n2c(-c3cc(C)[nH]n3)n[nH]c2=S)c1OC 26.8%
COc1ccc(CCNC(=O)CN(C)S(=O)(=O)c2ccc(Br)s2)cc1OC -4.17%
Cc1c(Cc2ccccc2)c(=O)oc2c(C)c(OCc3nn[nH]n3)ccc12 11.2%
CCN1CCc2c(OCC(=O)Nc3ccc4c(c3)OCCO4)cccc2C1=O 1.06%
Cc1cc(C)c(S(=O)(=O)c2ccc(Cl)cc2)c(=O)[nH]1 7.48%
CCOc1ccc(-c2[nH]nc3c2C(c2ccc4c(c2)OCO4)C(C#N)=C(N)O3)cc1OC (stereo not given) 17%
O=C(CN(c1ccccc1Cl)S(=O)(=O)c1ccccc1)N/N=C/c1ccccc1C(=O)O 9.75%
CC(=O)N1CCN(CC(=O)Nc2sccc2C#N)CC1 4.43%
CCOc1ccccc1NC(=O)C1CC2CCCC(C1)C2=O (stereo not given) 14.6%
CCc1ccccc1NC(=O)Cn1c(=O)n(-c2ccc(CC(=O)NCC3CCCO3)cc2)c(=O)c2ccccc21 (stereo not given) 23.2%
CN(C)Cc1c(O)ccc2c(=O)c(-c3ccc(Cl)cc3)coc12 2.49%
O=c1cc(-c2ccc([N+](=O)[O-])cc2)c2ccc(O)cc2o1 9.32%
COc1ccc(-n2cnnc2SCCC#N)cc1 2.92%
CCOc1cc(CNc2ccc3c(c2)OCCO3)cc(Br)c1OCC(N)=O 32.4%
COc1cc(CNCCCN2CCOCC2)ccc1OCC(=O)NC(C)(C)C -1.04%
CCOc1cc(CNc2ccc(N3CCCCC3)cc2)cc(Br)c1OCC(=O)NC(C)(C)C 19.5%
COc1cc(CNCCN2CCOCC2)ccc1OCC(=O)NC(C)(C)C 3.18%
COc1cc(CNC(C)(C)C)ccc1OCC(=O)NC(C)(C)C 12.2%
COc1cc(CNc2ccc(N3CCOCC3)c(C(=O)O)c2)ccc1OCC(N)=O 14%
O=C(c1cc2ccccc2o1)n1nnc2ccccc21 3.13%
CC(C)(C)NS(=O)(=O)c1cc(C(=O)Nc2sccc2C#N)ccc1Cl 8.52%
COc1cc(NC(=O)C2CCCN(S(=O)(=O)c3ccc4c(c3)oc(=O)n4C)C2)cc(OC)c1 (stereo not given) 1.24%
O=C(O)CSCC(=O)N1CCN(c2nc3cc(Cl)ccc3s2)CC1 8.15%
C=CCNC(=O)c1ccccc1NS(=O)(=O)c1ccccc1 4.06%
CCN(CC)CCNC(=O)c1cn(-c2ccccc2)nc1-c1cccs1 12.7%
Nc1nc(-c2ccc(-n3nncc3-c3ccco3)cc2)cs1 13.1%
c1coc(-c2nnc(-c3ccco3)nn2)c1 63.8%
c1coc(-c2nc3ccccc3nc2-c2ccco2)c1 50.2%
c1ccc(-c2nc(-c3ccco3)cs2)nc1 23.7%
COc1ccc(-c2csc(C)n2)cc1 13.6%
Cc1nc(-c2ccccc2)cs1 12.6%
COc1ccc(-c2csc(C)n2)cc1OC 2.09%
Oc1ccccc1-c1csc(-c2ccccc2)n1 6.78%
COc1ccc(-c2csc(-c3ccc(O)cc3)n2)cc1 21%
COc1ccc(-c2csc(C)n2)cc1Br 10.3%
